Data: PubChem BioAssay
Calls of active or inactive are those of the source.

How the values were obtained:
Albumin (Bos taurus) = Albumin (Bos taurus) (UniProt P02769); assay: bovine serum albumin binders on microarray, profiling panel, artefact control for SMM control protein annotation, biochemical, small-molecule microarray, Alexa647 label, 635/667 nm fluorescence (AID 1118); settings: BSA-A647 binding, fluorescence 635 nm, higher = more signal;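 further: score merges 667 nm emission intensity and signal-to-noise per printed compound spot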
Sequence of Albumin (Bos taurus) (P02769 whole entry, looked up): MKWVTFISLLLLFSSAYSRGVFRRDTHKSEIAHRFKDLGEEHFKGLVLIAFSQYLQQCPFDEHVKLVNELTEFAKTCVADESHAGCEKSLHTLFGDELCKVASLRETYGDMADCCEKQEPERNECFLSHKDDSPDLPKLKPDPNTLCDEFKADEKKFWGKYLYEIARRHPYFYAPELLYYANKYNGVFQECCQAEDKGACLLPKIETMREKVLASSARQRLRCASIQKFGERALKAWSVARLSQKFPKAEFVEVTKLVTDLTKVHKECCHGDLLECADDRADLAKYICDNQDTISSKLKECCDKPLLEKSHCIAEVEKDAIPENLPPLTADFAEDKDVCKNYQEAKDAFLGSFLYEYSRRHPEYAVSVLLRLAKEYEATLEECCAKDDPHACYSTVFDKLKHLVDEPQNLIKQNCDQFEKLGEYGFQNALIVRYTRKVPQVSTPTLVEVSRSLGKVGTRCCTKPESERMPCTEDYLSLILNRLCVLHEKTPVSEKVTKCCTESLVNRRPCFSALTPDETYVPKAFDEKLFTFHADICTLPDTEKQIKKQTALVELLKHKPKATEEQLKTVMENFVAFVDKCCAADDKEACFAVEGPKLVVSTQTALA

[1] = small-molecule microarray binders of probe aXIP, primary screen, biochemical, NeuroSMM set, 635/667 nm fluorescence (AID 1119); settings: higher = more signal, called active from +8 up or from −8 down;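 further: probe is the protein aXip251-270 applied at 1 µg/mL to compound-printed slides; binding of probe to printed compounds measured as 667 nm fluorescence plus signal to noise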
[2] = small-molecule binders of probe aNOTCH3, primary screen, biochemical, small-molecule microarray, 635/667 nm fluorescence (AID 1120); settings: higher = more signal;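 further: probe is a biotin-tagged antibody raised against NOTCH3 rather than NOTCH3 protein; score merges spot fluorescence near 667 nm with spot signal to noise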
[3] = small-molecule binders of probe aNOTCH2, primary screen, biochemical, small-molecule microarray, 635/667 nm fluorescence (AID 1121); settings: higher = more signal;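 further: score merges feature fluorescence read at 667 nm with its signal to noise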
[4] = target: Carbonic anhydrase 2 (Homo sapiens) (UniProt P00918); assay: CAII small-molecule binders, profiling panel, biochemical, small-molecule microarray, Alexa647-labelled CAII (AID 1122); settings: CAII-A647 binding fluorescence, higher = more signal
[5] = COS7 lysate on small-molecule microarray, probe aHis, 635 nm (AID 1123); settings: COS7 cell lysate, fluorescence, higher = more signal;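 further: z-score combines 667nm fluorescence intensity with signal-to-noise per printed compound spot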
[6] = compound binding in COS7 lysate, probe aLAP1, primary screen, cell lysate, small-molecule microarray (AID 1124); settings: probe aLAP1, fluorescence, higher = more signal;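 further: lysate comes from COS7 cells expressing LAP1 and is applied at 0.3 µg/mL; score merges spot fluorescence near 667 nm with signal-to-noise over triplicate slides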
Sam68 (KHDRBS1) = assay: Sam68 small-molecule binders, primary screen, biochemical, small-molecule microarray, 635 nm fluorescence (AID 1125); settings: small-molecule microarray binding, higher = more signal;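 further: score merges 667 nm channel intensity with signal to noise over triplicate slides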
[7] = tested on: Chordin-like protein 2 (CHRDL2); assay: CHRDL2 small-molecule binders, primary screen, biochemical, small-molecule microarray, 635 nm fluorescence (AID 1126); settings: small-molecule microarray binding, fluorescence 635 nm; higher = more signal;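 further: printed compound slides probed with Chrdl2 protein at 4 µg/mL for 1 h at 4 C; score merges 667 nm emission intensity with signal to noise over three replicate slides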
[8] = target: Concanavalin-A (Canavalia ensiformis) (UniProt P02866); assay: ConA small-molecule binders, primary screen, artefact control for SMM control protein annotation, biochemical, small-molecule microarray, Alexa647 label, 635 nm (AID 1127); settings: ConA-A647 binding fluorescence, higher = more signal;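 further: z combines 667 nm emission intensity with signal-to-noise across three replicate slides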
Sequence of Concanavalin-A (Canavalia ensiformis) (P02866 whole entry, looked up): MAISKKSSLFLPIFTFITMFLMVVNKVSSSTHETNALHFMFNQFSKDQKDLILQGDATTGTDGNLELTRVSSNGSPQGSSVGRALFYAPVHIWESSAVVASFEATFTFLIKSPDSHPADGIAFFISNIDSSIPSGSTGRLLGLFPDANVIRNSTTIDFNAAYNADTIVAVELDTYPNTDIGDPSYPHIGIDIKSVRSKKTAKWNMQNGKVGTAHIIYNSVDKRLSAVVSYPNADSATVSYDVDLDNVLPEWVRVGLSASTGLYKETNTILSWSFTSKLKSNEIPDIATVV

[9] = anti-His antibody binders, primary screen, artefact control for SMM control protein annotation, biochemical, small-molecule microarray, 635 nm fluorescence (AID 1128); settings: anti-His Alexa647 antibody binding, higher = more signal;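 further: score merges feature fluorescence with signal-to-noise for each printed compound spot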
[10] = tested on: Human papillomavirus type 1a E7 protein (residues 1-88); assay: HPV1a E7 small-molecule binders, primary screen, biochemical, small-molecule microarray, residues 1-88, 635 nm (AID 1129); settings: small-molecule microarray binding, fluorescence 635 nm; higher = more signal
[11] = target: Focal adhesion kinase 1 (Homo sapiens) (UniProt Q05397); assay: small-molecule microarray binders of FAK, primary screen, biochemical, 635/667 nm fluorescence, BSA, DTT (AID 1130); settings: PTK2 binding, 635 nm fluorescence, higher = more signal;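 further: composite of spot emission at 667 nm and signal to noise over triplicate slides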
Sequence of Focal adhesion kinase 1 (Homo sapiens) (Q05397 whole entry, looked up): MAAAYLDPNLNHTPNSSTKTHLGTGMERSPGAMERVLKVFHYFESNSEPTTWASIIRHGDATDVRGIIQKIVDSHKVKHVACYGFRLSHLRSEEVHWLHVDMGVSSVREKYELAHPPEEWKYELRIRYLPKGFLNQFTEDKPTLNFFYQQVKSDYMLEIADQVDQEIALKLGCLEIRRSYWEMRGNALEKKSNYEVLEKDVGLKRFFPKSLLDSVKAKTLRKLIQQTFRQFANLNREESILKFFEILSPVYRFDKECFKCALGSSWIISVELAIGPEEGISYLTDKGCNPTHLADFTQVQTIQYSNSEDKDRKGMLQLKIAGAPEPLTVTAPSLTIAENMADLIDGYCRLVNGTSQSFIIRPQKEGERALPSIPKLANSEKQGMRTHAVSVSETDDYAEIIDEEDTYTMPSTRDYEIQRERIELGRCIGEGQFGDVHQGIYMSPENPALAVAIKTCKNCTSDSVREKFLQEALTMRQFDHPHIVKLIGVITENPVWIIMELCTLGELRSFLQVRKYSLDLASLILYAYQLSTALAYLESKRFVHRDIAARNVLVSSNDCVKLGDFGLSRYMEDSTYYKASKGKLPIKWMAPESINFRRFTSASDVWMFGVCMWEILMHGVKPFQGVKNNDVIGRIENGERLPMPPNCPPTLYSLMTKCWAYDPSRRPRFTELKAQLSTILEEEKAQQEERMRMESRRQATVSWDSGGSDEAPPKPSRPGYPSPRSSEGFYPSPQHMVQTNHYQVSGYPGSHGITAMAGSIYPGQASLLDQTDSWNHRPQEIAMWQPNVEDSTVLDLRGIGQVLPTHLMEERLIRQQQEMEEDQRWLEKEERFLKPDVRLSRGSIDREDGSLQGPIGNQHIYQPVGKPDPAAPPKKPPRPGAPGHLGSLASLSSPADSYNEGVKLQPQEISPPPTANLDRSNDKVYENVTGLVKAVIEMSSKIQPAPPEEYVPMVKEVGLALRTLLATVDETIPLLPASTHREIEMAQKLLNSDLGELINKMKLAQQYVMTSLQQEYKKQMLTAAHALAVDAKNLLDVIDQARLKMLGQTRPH

[12] = tested on: Fibrinogen (Alexa647-labelled); assay: fibrinogen binders on compound microarrays, profiling panel, artefact control for SMM control-protein annotation, biochemical, small-molecule microarray, 635/667 nm fluorescence (AID 1131); settings: fibrinogen-A647 binding fluorescence, higher = more signal;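 further: z-score merges 667 nm fluorescence with per-spot signal-to-noise over triplicate slides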
[13] = target: Follistatin (Homo sapiens) (UniProt P19883); assay: follistatin binders on small-molecule microarrays, primary screen, biochemical, small-molecule microarray, 635/667 nm fluorescence (AID 1132); settings: FST binding, 635 nm fluorescence, higher = more signal
Sequence of Follistatin (Homo sapiens) (P19883 whole entry, looked up): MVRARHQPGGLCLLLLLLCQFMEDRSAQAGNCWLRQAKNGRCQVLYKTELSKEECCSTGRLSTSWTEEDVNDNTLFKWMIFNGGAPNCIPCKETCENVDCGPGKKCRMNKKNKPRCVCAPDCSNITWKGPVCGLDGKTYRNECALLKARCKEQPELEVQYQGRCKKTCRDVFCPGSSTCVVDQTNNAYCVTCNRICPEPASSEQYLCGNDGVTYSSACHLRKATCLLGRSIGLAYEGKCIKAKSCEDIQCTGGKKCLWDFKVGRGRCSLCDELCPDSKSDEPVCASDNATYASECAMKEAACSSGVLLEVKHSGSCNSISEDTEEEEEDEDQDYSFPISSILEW

[14] = target: Fibroblast growth factor 2 (Homo sapiens) (UniProt P09038); assay: FGF2 binders on small-molecule microarrays, primary screen, biochemical, small-molecule microarray, 635/667 nm fluorescence (AID 1133); settings: small-molecule microarray binding, FGF2, fluorescence 635/667; higher = more signal
Sequence of Fibroblast growth factor 2 (Homo sapiens) (P09038 whole entry, looked up): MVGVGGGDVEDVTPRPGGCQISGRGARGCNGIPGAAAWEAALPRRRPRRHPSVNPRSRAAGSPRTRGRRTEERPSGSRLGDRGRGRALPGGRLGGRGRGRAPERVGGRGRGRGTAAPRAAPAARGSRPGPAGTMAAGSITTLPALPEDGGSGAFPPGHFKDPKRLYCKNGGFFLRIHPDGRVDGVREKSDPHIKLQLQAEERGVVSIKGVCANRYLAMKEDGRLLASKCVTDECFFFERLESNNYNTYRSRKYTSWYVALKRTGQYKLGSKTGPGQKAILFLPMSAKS

[15] = mitochondrial membrane potential change in A549 cells, profiling panel, cell-based, JC-1 fluorescence, basal, 24 h, 100 nL (AID 1138); settings: higher = more signal;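 further: A549 lung adenocarcinoma cells under basal conditions with no added stimulus; test concentration not given here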
Lefty1 = Lefty1 binders on small-molecule microarrays, primary screen, biochemical, small-molecule microarray, 635/667 nm fluorescence (AID 1139); settings: small-molecule microarray binding, fluorescence 635/667; higher = more signal
[16] = tested on: wheat germ agglutinin (Triticum aestivum), Alexa647-labelled; assay: wheat germ agglutinin binders on compound microarrays, profiling panel, artefact control for SMM control-protein annotation, biochemical, small-molecule microarray, 635/667 nm fluorescence (AID 1140); settings: WGA-A647 binding, 635 nm fluorescence, higher = more signal;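 further: score merges 667 nm feature emission with signal to noise over triplicate slides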
[17] = target: Luciferin 4-monooxygenase (Photinus pyralis) (UniProt P08659); assay: firefly luciferase enzyme inhibitors, primary screen, biochemical, luminescence, purified enzyme, 2006 set (AID 1141); settings: SteadyGlo luminescence, 30 min, higher = more signal, called active from +8 up or from −8 down;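 further: cell-free assay with purified firefly luciferase at 100 ng per well in PBS; test concentration not given here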
Sequence of Luciferin 4-monooxygenase (Photinus pyralis) (P08659 whole entry, looked up): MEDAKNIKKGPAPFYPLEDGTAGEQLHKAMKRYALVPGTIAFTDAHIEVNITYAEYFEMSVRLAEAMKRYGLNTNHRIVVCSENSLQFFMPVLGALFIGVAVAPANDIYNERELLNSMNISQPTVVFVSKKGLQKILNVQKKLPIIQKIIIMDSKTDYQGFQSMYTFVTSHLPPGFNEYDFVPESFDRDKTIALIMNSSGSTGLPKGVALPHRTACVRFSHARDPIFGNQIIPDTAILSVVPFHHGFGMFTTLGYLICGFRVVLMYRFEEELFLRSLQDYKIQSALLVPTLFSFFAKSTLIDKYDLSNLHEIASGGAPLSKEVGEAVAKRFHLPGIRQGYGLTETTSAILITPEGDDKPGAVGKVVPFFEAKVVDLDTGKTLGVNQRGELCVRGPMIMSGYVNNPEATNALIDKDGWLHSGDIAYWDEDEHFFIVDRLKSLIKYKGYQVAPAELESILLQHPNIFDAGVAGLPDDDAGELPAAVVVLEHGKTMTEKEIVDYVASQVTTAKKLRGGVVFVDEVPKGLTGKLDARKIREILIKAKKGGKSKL

Structure (SMILES)	composite z-score (Albumin (Bos taurus))	composite Z-score [1]	composite z-score [2]	composite z-score [3]	composite z-score [4]	composite z-score [5]	composite z-score [6]	composite z-score (Sam68 (KHDRBS1))	composite z-score [7]	composite z-score [8]	composite z-score [9]	composite z-score [10]	composite z-score [11]	composite z-score [12]	composite z-score [13]	composite z-score [14]	z-score [15]	composite z-score (Lefty1)	composite z-score [16]	z-score [17]
CCCC#C[Si](O[C@H](CC)c1cn(Cc2cccc(Cl)c2)nn1)(C(C)C)C(C)C	0.697	-0.014 (inactive)	0.0715	-0.179	0.182	1.03	0.249	1.18	0.103	0.7	0.849	0.87	-0.442	0.684	0.357	0.54	-0.264	0.467	0.686	-0.786 (inactive)
CN1C=C(C(=O)OCCS(C)(=O)=O)C(C(=O)OCCS(C)(=O)=O)=CC(c2ccc(CO)cc2)=CC1C1CC1 (stereo not given)	-0.0317	0.0063 (inactive)	-0.0918	-0.133	0.497	0.951	0.901	0.449	-0.246	0.168	-0.281	0.138	0.0684	0.28	0.126	-0.101	1.48	0.53	0.922	-1.5 (inactive)
